Source: PubChem BioAssay (National Center for Advancing Translational Sciences (NCATS))
Rows were chosen to be rich in hits. Some 7% of all compounds tested hit in one or more screens of this group.
KAT2A inh: inhibitors of human GCN5L2 histone acetyltransferase; AID 504327; GCN5L2 HAT assay, ThioGlo1 CoA-SH fluorescence; Q92830; 390,000 compounds, 0.21% hits; Potency, µM (doses to about 58.9 µM), usual class: inhibitors
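qHTS, 1536-well. 20nM enzyme, pH 7.5 HEPES/EDTA/Tween-20 buffer; 15 min compound preinc., RT. Start: 75uM H3(1-25), 70uM AcCoA, 50uM ThioGlo1. Read Ex340/Em540 at t=0 (autofluorescence flag) and t=20 min.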
BAZ2B inh: inhibitors of human BAZ2B bromodomain | Q9UIF8 | AlphaScreen BAZ2B-H3K14Ac peptide displacement | AID 504333 | Potency, µM (doses to about 114 µM), usual class: inhibitors | 360,000 compounds, 4.4% hits; further: nearly all actives have a fitted effect of over 60% in size
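Complex of BAZ2B and biotin-H3K14Ac (50 nM apiece) forms over 30 min at RT, then faces library compounds up to 110 uM for another 30 min; AlphaScreen beads added, 20 min dark incubation, luminescence read.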
PI5P4K alpha inh: PI5P4K alpha (human) kinase inhibition; max response, %; PI5P4Kalpha enzyme, ADP-Glo luminescence, 60 min; active compounds read low; 330,000 compounds, 1.2% hits; AID 652105; active means max response of -50% or lower; inconclusive means between -30% and -50%; inactive means -30% or higher; further: value at the top dose of about 77 µM
Target sequence (P48426 whole entry, looked up): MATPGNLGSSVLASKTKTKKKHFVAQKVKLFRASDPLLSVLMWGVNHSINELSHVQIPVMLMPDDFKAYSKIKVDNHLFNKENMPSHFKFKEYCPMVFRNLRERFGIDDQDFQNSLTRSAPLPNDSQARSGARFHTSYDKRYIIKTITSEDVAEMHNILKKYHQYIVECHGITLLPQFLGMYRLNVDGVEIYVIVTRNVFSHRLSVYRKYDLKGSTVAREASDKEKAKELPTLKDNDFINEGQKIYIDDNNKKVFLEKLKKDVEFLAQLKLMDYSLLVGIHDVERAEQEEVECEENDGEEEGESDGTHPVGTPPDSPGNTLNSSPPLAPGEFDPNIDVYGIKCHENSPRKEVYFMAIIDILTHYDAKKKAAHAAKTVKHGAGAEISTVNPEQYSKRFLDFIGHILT
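Quantitative HTS of the MLSMR library against PI5P4Kalpha with substrate. ATP added last at 5 microM final; room temperature, 60 minutes. Remaining ATP depleted, ADP converted and read as luminescence.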
JMJD2A Tudor: blocks the human JMJD2A Tudor domain; O75164; AlphaScreen JMJD2A-Tudor / H3K4me3 peptide binding; Potency, µM (series often up to 114 µM), hits mostly inhibitors; 390,000 compounds, 4.4% hits; AID 504339; further: nearly all actives have a fitted effect of over 50% in size
PLK1 PBD block: blocks phosphopeptide binding to human PLK1 polo-box domain; P53350; Plk1 PBD binding of FITC phosphopeptide, fluorescence polarization; Potency, µM, most hits filed as inhibitors; 360,000 compounds, 2.8% hits; AID 720504; further: series mostly up to about 57 µM; nearly all actives have a fitted effect of over 65% in size
HP1b binding inh: inhibitors of HP1-beta chromodomain binding to methylated histone tails; Potency, µM (highest dose often 114 µM), usual class: inhibitors; P83916; AlphaScreen HP1-beta / biotin-H3K9me3 peptide binding; 390,000 compounds, 0.56% hits; further: nearly all actives have a fitted effect of over 70% in size
Target sequence (P83916 whole entry, looked up): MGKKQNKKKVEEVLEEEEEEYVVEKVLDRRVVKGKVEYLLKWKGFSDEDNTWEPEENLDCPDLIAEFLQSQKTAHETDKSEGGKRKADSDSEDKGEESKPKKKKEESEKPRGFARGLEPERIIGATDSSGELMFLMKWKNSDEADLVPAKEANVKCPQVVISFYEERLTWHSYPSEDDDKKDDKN
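HP1-beta protein (50 nM final) preincubated 30 min at room temperature with biotinylated H3(1-18)K9me3 peptide (50 nM) in PBS pH 7.4, 0.01% Tween-20, then compound added for 30 min. AlphaScreen streptavidin donor/nickel chelate acceptor beads (10 ug/mL final), 30 min dark, luminescence read.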
Hits are given with their value; [ ] = remark or other dose. Unless noted, the call rests on the fitted dose curve; in most records, active means well fitted curve in the direction sought with a large enough effect; inconclusive means small, poorly fitted or top-dose-only effect, or another doubt; inactive means no such curve, though single readings can be large; an effect the other way counts as inactive or inconclusive.

What do the screens show for `O=c1ncn(C2CCCCC2)c(=O)[nH]1`?
PI5P4K alpha inh: inactive; JMJD2A Tudor: inactive; PLK1 PBD block: inactive; HP1b binding inh: inactive

What do the screens show for `O=C(CSc1ccccc1Cl)c1ccco1`?
KAT2A inh: inactive; BAZ2B inh: inactive; PI5P4K alpha inh: inactive; JMJD2A Tudor: inactive; PLK1 PBD block: 21.2µM; HP1b binding inh: inactive

What do the screens show for `Cc1ccc(CNC(=O)CCCCCn2c(=O)c3sccc3n(CC(=O)N3CCCCC3C)c2=O)cc1` (stereo not drawn)?
KAT2A inh: inactive; BAZ2B inh: inactive; JMJD2A Tudor: inactive; HP1b binding inh: inactive

What do the screens show for `COc1cccc(-c2nc3ccccc3c(=O)o2)c1`?
KAT2A inh: inactive; BAZ2B inh: inactive; JMJD2A Tudor: inactive; PLK1 PBD block: inactive; HP1b binding inh: inactive

How did O=C(Nc1ccc(C(F)(F)F)cc1)c1ccccc1Br do in these assays?
KAT2A inh: inactive; BAZ2B inh: inactive; PI5P4K alpha inh: inactive; JMJD2A Tudor: 35µM; PLK1 PBD block: 24µM; HP1b binding inh: inactive

How did CCCNC(=O)CN1C(=O)COc2ccc(S(=O)(=O)N3CCCC3)cc21 do in these assays?
KAT2A inh: inactive; BAZ2B inh: inactive; JMJD2A Tudor: inactive; HP1b binding inh: inactive

How did Cc1ccccc1OCCN(C#N)c1nc(N(C)C)nc(N(C)C)n1 do in these assays?
KAT2A inh: inactive; BAZ2B inh: inactive; PI5P4K alpha inh: inactive; JMJD2A Tudor: inactive; PLK1 PBD block: inactive; HP1b binding inh: inactive

Results for CCN1C(=NCCOC)N[C@@H](CCc2ccccc2)[C@H](C(=O)OC)[C@H]1C ?
KAT2A inh: inactive; BAZ2B inh: inactive; PI5P4K alpha inh: inactive; JMJD2A Tudor: 40µM; PLK1 PBD block: inactive; HP1b binding inh: inactive

What do the screens show for `O=C(Nc1c(Cl)cc([N+](=O)[O-])cc1Cl)c1cc(Cl)cc(Cl)c1O`?
JMJD2A Tudor: inconclusive; HP1b binding inh: inactive

Results for COc1cc(NC(=O)CCc2c(C)nc3c4c(C)cc(C)nc4nn3c2C)cc(OC)c1 ?
KAT2A inh: inconclusive; BAZ2B inh: inactive; JMJD2A Tudor: inconclusive; HP1b binding inh: inactive

How did Cc1ccc(SSc2cc(C)ccc2N)c(N)c1 do in these assays?
KAT2A inh: inconclusive; BAZ2B inh: 50µM; PI5P4K alpha inh: -81; JMJD2A Tudor: 7.9µM; PLK1 PBD block: 0.34µM; HP1b binding inh: 14µM

Results for CCc1c(C)sc(NC(=O)c2cc3nc(-c4ccc(OC)cc4)cc(C(F)(F)F)n3n2)c1C(=O)OC ?
KAT2A inh: inactive; BAZ2B inh: inactive; JMJD2A Tudor: inactive; HP1b binding inh: inactive

How did CSc1ccc(NC(=O)NCCN2CCc3ccccc3C2)cc1 do in these assays?
KAT2A inh: inactive; BAZ2B inh: inconclusive; JMJD2A Tudor: inconclusive; PLK1 PBD block: inactive; HP1b binding inh: inactive

How did Cc1ccc(Cl)cc1N1CCN(C(=O)COc2cc(=O)n(C)c3ccccc23)CC1 do in these assays?
KAT2A inh: inactive; BAZ2B inh: inconclusive; JMJD2A Tudor: inactive; HP1b binding inh: inactive

How did Cc1cccc2sc(NNC(=O)c3cc(=O)c4ccccc4o3)nc12 do in these assays?
KAT2A inh: inactive; BAZ2B inh: 45µM; PI5P4K alpha inh: -52; JMJD2A Tudor: inconclusive; PLK1 PBD block: inconclusive; HP1b binding inh: inactive

How did COc1ccc2nc(N=Nc3c(O)ccc4ccccc34)sc2c1 do in these assays?
KAT2A inh: inactive; BAZ2B inh: 2.8µM

Results for COc1ccccc1C1/C(=C(\O)c2ccc3c(c2)OCCO3)C(=O)C(=O)N1Cc1cccnc1 (stereo not drawn) ?
KAT2A inh: inactive; BAZ2B inh: inconclusive; PI5P4K alpha inh: inactive; JMJD2A Tudor: 50µM; PLK1 PBD block: inactive; HP1b binding inh: inactive

What do the screens show for `O=S(=O)(N/N=C1/CC(c2ccccc2)Oc2ccccc21)c1ccccc1` (stereo not drawn)?
PI5P4K alpha inh: inactive; JMJD2A Tudor: inactive; PLK1 PBD block: inactive; HP1b binding inh: inactive

What do the screens show for `CCC(C)NC(=O)c1ccccc1NC(=O)C1COc2ccccc2O1` (stereo not drawn)?
KAT2A inh: inactive; BAZ2B inh: inactive; PI5P4K alpha inh: inactive; JMJD2A Tudor: inactive; PLK1 PBD block: inactive; HP1b binding inh: inactive

What do the screens show for `c1ccc(CSc2nnc([C@@H]3CCCN3)o2)cc1`?
KAT2A inh: inactive; BAZ2B inh: 50µM; PI5P4K alpha inh: inactive; JMJD2A Tudor: inconclusive; PLK1 PBD block: inactive; HP1b binding inh: inactive

What do the screens show for `O=S(=O)(Cc1ccccc1)NCc1ccccn1`?
KAT2A inh: inactive; BAZ2B inh: inactive; JMJD2A Tudor: 3.55µM; PLK1 PBD block: inactive; HP1b binding inh: inactive

How did COc1cccc(OC)c1C(=O)Nc1nnc(-c2cccs2)s1 do in these assays?
KAT2A inh: inactive; BAZ2B inh: inactive; PI5P4K alpha inh: inactive; JMJD2A Tudor: inactive; PLK1 PBD block: 17µM; HP1b binding inh: inactive

What do the screens show for `CCCc1nc(SCC(=O)c2ccc3c(c2)NC(=O)CO3)[nH]c(=O)c1CC`?
PI5P4K alpha inh: inactive; JMJD2A Tudor: inconclusive; PLK1 PBD block: 19µM; HP1b binding inh: inactive

Results for S=c1nc(-c2ccccc2)[nH]n1-c1ccccc1 ?
KAT2A inh: 13µM; BAZ2B inh: inactive; JMJD2A Tudor: 22µM; PLK1 PBD block: inactive; HP1b binding inh: inconclusive

What do the screens show for `COc1ccc(C(=O)NCCn2cc(SCC(=O)Nc3ccc4c(c3)OCCO4)c3ccccc32)cc1`?
KAT2A inh: inactive; BAZ2B inh: inactive; JMJD2A Tudor: inactive; HP1b binding inh: inactive

What do the screens show for `COc1ccc(CCn2c3c(c(=O)[nH]c2=S)CN(Cc2ccccc2)CN3)cc1OC`?
JMJD2A Tudor: inactive; HP1b binding inh: inactive

How did Cc1ccc(/C=C/C(=O)OCC(=O)N(CC(C)C)c2c(N)n(Cc3ccccc3)c(=O)[nH]c2=O)o1 do in these assays?
KAT2A inh: inactive; BAZ2B inh: inactive; PI5P4K alpha inh: inactive; JMJD2A Tudor: inactive; PLK1 PBD block: inactive; HP1b binding inh: inactive

Results for Oc1c(/C=N/c2ccccn2)sc2ccccc12 ?
KAT2A inh: inactive; BAZ2B inh: 39.8µM; PI5P4K alpha inh: inactive; JMJD2A Tudor: inconclusive; PLK1 PBD block: inactive; HP1b binding inh: inactive

How did COc1ccc(NS(=O)(=O)c2cc(NC(=O)c3ccc(=O)[nH]n3)ccc2C)cc1 do in these assays?
KAT2A inh: inactive; BAZ2B inh: inactive; PI5P4K alpha inh: inactive; JMJD2A Tudor: inactive; PLK1 PBD block: inactive; HP1b binding inh: inactive

How did Cc1cccc[n+]1CC(=O)c1ccc2c(c1)OCCO2 do in these assays?
KAT2A inh: inactive; BAZ2B inh: inactive; PI5P4K alpha inh: inactive; JMJD2A Tudor: inactive; PLK1 PBD block: 27µM; HP1b binding inh: inactive

What do the screens show for `COc1cccc(CNC(=O)Cn2ccc3cc(S(=O)(=O)N4CCCC4)ccc32)c1OC`?
KAT2A inh: inactive; BAZ2B inh: inactive; PI5P4K alpha inh: inactive; JMJD2A Tudor: inconclusive; PLK1 PBD block: 30µM; HP1b binding inh: inactive
